Among the data in PubChem BioAssay (NCI) are growth values, retold here.

Molecules are shown by their SMILES. “And” between values parts separate entries of the source, which are not always exact repeats. Equal values may be shown once. About 83,000 compounds went through this panel and 20% of them were active in at least one assay; those are over-represented in the sample as a whole.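 The endpoint reported here, percent growth, reads 100 for growth as untreated, 0 for no net growth and -100 for all cells dead.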 The source made the active and inactive calls. The calls were made as follows: active = growth percent below 10; inactive = the rest.

Common to all, as to test: NCI-60 one-dose screen, 48 h (100 = growth as untreated, 0 = no growth, -100 = all killed)
One assay relates to SK-MEL-2 melanoma. To be noted: 10 µM unless noted.
For the next assay, the system named is EKVX NSCLC. To be noted: 10 µM unless noted.
The test system of another assay is SN12C renal. The conditions noted are these: 10 µM unless noted.
Another assay concerns UO-31 renal. The conditions noted are these: 10 µM unless noted.
A further assay relates to TK-10 renal.
The next assay concerns ACHN renal. To be noted: 10 µM unless noted.
Another assay relates to CAKI-1 renal. The conditions noted are these: 10 µM unless noted.
The test system of another assay is A498 renal. To be noted: 10 µM unless noted.
In a further assay the test system is CCRF-CEM leukemia. The conditions noted are these: 10 µM unless noted.
Another assay has as its system MOLT-4 leukemia. To be noted: 10 µM unless noted.

Take `CCC(=O)Oc1ccc(OCc2ccccc2)cc1`: the growth in the assay on SK-MEL-2 melanoma is 123% (inactive); in the assay on EKVX NSCLC it was 97.2% (inactive) and 105% (inactive); in the assay on SN12C renal, 110% (inactive) and 81.6% (inactive); with UO-31 renal, 45.6% (inactive) and 30.4% (inactive); in the assay with TK-10 renal (10 µM unless noted), 92.1% (inactive); in the assay on ACHN renal it was 18.4% (inactive) and 13.3% (inactive). Moreover, the growth in the assay on CAKI-1 renal was 61.2% (inactive) and 3.23% (active); in the assay on A498 renal it was 120% (inactive) and 93.1% (inactive); with CCRF-CEM leukemia, 62.9% (inactive) and 63.6% (inactive).

In the case of `NC1=NC(c2ccccc2)N=C(Nc2ccccc2)N1` (stereo not given), the growth with SK-MEL-2 melanoma was 100% (inactive) and 84.3% (inactive); in the assay on EKVX NSCLC, 79.3% (inactive) and 90.5% (inactive); with SN12C renal, 98.6% (inactive) and 99.1% (inactive); in the assay with UO-31 renal, 105% (inactive) and 89.7% (inactive); with TK-10 renal (10 µM unless noted), 94% (inactive) and 102% (inactive); with ACHN renal it was 97.9% (inactive) and 84.1% (inactive). The growth in the assay on CAKI-1 renal was 74.2% (inactive) and 93.8% (inactive); with A498 renal, 96.3% (inactive) and 110% (inactive); with CCRF-CEM leukemia, 49.6% (inactive) and 95.1% (inactive); with MOLT-4 leukemia, 65.7% (inactive) and 71.4% (inactive).

`C#CCOC(=O)C(N)CS` (stereo not given): the growth in the assay on SK-MEL-2 melanoma was 115% (inactive); in the assay with EKVX NSCLC it was 92.9% (inactive); in the assay on SN12C renal, 87.2% (inactive); with UO-31 renal, 82.5% (inactive); with TK-10 renal (10 µM), 107% (inactive); in the assay on TK-10 renal (100 µM), 103% (inactive) and 107% (inactive). Besides, the growth in the assay on ACHN renal is 98.8% (inactive); in the assay on CAKI-1 renal, 99.9% (inactive); with A498 renal it was 128% (inactive); with CCRF-CEM leukemia it was 107% (inactive); with MOLT-4 leukemia, 108% (inactive).

As for `CCOC(=O)c1ccc(N2C(=O)C(Cl)(c3ccccc3)C2c2ccco2)cc1` (stereo not given), the growth in the assay on SK-MEL-2 melanoma was 98.7% (inactive); in the assay with EKVX NSCLC, 61.2% (inactive); with SN12C renal, 95% (inactive); in the assay with UO-31 renal, 70.8% (inactive); with TK-10 renal (10 µM unless noted), 106% (inactive); with ACHN renal, 91.9% (inactive). In addition, the growth is 71.7% (inactive) with CAKI-1 renal, 88.8% (inactive) with A498 renal, 62.3% (inactive) in the assay on CCRF-CEM leukemia and 59.9% (inactive) in the assay with MOLT-4 leukemia.

For `CC1OS(=O)OC1C` (stereo not given), the growth was 91.4% (inactive) and 111% (inactive) in the assay on SK-MEL-2 melanoma; 100% (inactive) in the assay with EKVX NSCLC; 95.8% (inactive) and 95.4% (inactive) with SN12C renal; 96.1% (inactive) in the assay on UO-31 renal; 99.8% (inactive) and 107% (inactive) with TK-10 renal (10 µM unless noted); 91.9% (inactive) and 103% (inactive) in the assay with ACHN renal. The growth is 96.7% (inactive) and 89.1% (inactive) in the assay on CAKI-1 renal; 101% (inactive) and 105% (inactive) with A498 renal; 96.2% (inactive) in the assay with CCRF-CEM leukemia; 81% (inactive) and 113% (inactive) in the assay on MOLT-4 leukemia.

`CCOC(=O)c1csc(N)n1`: the growth in the assay on SK-MEL-2 melanoma is 103% (inactive); in the assay on EKVX NSCLC, 99.2% (inactive) and 99% (inactive); in the assay with SN12C renal, 100% (inactive) and 105% (inactive); in the assay on UO-31 renal it was 88.5% (inactive) and 91.9% (inactive); in the assay on TK-10 renal (10 µM unless noted), 111% (inactive) and 97.3% (inactive); in the assay on ACHN renal, 102% (inactive) and 104% (inactive). In addition, the growth in the assay with CAKI-1 renal was 66.6% (inactive); with A498 renal, 93.5% (inactive); in the assay with CCRF-CEM leukemia it was 91% (inactive) and 98.5% (inactive); in the assay with MOLT-4 leukemia, 79.3% (inactive) and 106% (inactive).

Take `O=C1C(=O)c2ccccc2C(O)=C1CC=C(Cl)Cl`: the growth in the assay on SK-MEL-2 melanoma was 89.2% (inactive) and 77.8% (inactive); in the assay with EKVX NSCLC, 75.8% (inactive); in the assay with SN12C renal, 68.8% (inactive) and 66.9% (inactive); in the assay with UO-31 renal it was 55% (inactive) and 47.8% (inactive); with TK-10 renal (10 µM unless noted) it was 75.8% (inactive) and 69.5% (inactive); in the assay with ACHN renal, 52.6% (inactive) and 65% (inactive). Also, the growth was 39.4% (inactive) and 30.8% (inactive) in the assay on CAKI-1 renal; 81% (inactive) and 82.9% (inactive) with A498 renal; 44% (inactive) and 39.3% (inactive) in the assay with CCRF-CEM leukemia; 20.5% (inactive) and 23.4% (inactive) in the assay with MOLT-4 leukemia.

On to `CCN(C)c1ccccc1`, for which the growth with SK-MEL-2 melanoma was 104% (inactive); with EKVX NSCLC, 87.5% (inactive); with SN12C renal, 96.7% (inactive); in the assay with UO-31 renal, 72.6% (inactive); with TK-10 renal (10 µM unless noted), 107% (inactive); in the assay on ACHN renal it was 103% (inactive). Besides, the growth in the assay with CAKI-1 renal is 90.8% (inactive); with A498 renal, 99.6% (inactive); in the assay on CCRF-CEM leukemia, 103% (inactive); in the assay with MOLT-4 leukemia, 88.2% (inactive).

For the compound `CC1(C)OC(=O)C(=Cc2ccc(C#N)cc2)C(=O)O1`, the growth with SK-MEL-2 melanoma is 93.7% (inactive); in the assay on EKVX NSCLC, 102% (inactive); in the assay on SN12C renal, 104% (inactive) and 112% (inactive); in the assay on UO-31 renal, 94.3% (inactive) and 87.1% (inactive); with TK-10 renal (10 µM unless noted), 98.3% (inactive) and 101% (inactive); in the assay with ACHN renal it was 108% (inactive) and 98.1% (inactive). Also, the growth was 102% (inactive) and 99.3% (inactive) in the assay with CAKI-1 renal; 104% (inactive) and 94.8% (inactive) with A498 renal; 102% (inactive) and 97.1% (inactive) with CCRF-CEM leukemia; 103% (inactive) and 80.1% (inactive) in the assay on MOLT-4 leukemia.

On to `O=C(O)/C=C/C=C/c1ccccc1`, for which the growth in the assay on SK-MEL-2 melanoma is 104% (inactive) and 115% (inactive); in the assay with EKVX NSCLC it was 100% (inactive); in the assay on SN12C renal it was 96% (inactive) and 106% (inactive); in the assay with UO-31 renal, 93.1% (inactive) and 88.4% (inactive); in the assay on TK-10 renal (10 µM unless noted), 97.3% (inactive) and 106% (inactive); with ACHN renal, 103% (inactive) and 109% (inactive). Moreover, the growth is 98.9% (inactive) and 101% (inactive) in the assay with CAKI-1 renal; 73.4% (inactive) in the assay with A498 renal; 102% (inactive) and 95.1% (inactive) in the assay with CCRF-CEM leukemia; 106% (inactive) and 109% (inactive) in the assay on MOLT-4 leukemia.
